# Assay results taken from PubChem BioAssay AID1159580 (chemical genetic matrix, 2015).
# In all, about 5,500 compounds went through this assay and about 2,000 (36%) were called active. About 18% were inconclusive and are not listed. The list shows a part of the results. Values without a mark were called inactive. No stated cut-off is given here; in the data, active means normalized growth mostly below about 0.91 (no sharp cut-off); inconclusive means no clear call, values can overlap the other calls; inactive means mostly above about 0.92.
# Test: chemical genetic growth profiling, strain panel (AID 1159580);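 further: tested at 20 µM; growth read once vehicle control cultures reached saturation at 30 °C; 1 = growth at the plate median or of vehicle wells; lower values mean less growth of the strain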
# Conditions: growth OD
smiles,measurement,setting,value
COc1ccc2c(c1)O[C@@H]1COc3cc(OC)c(OC)cc3[C@@H]1C2=O,normalized growth,"S. cerevisiae deletion strains, locus YJR043C, strain POL32, hits give low values",0.719 (active)
same,normalized growth,"S. cerevisiae deletion strains, locus YJR066W, strain TOR1, hits give low values",0.92
same,normalized growth,"S. cerevisiae deletion strains, locus YJR075W, strain HOC1, hits give low values",0.776 (active)
same,normalized growth,"S. cerevisiae deletion strains, locus YKL009W, strain mrt4, hits give low values",1.01
same,normalized growth,"S. cerevisiae deletion strains, locus YKL068W, hits give low values",0.984
same,normalized growth,"S. cerevisiae deletion strains, locus YKL085W, strain MDH1 (second series), hits give low values",0.984
same,normalized growth,"S. cerevisiae deletion strains, locus YKL085W, strain MDH1, hits give low values",0.984
same,normalized growth,"S. cerevisiae deletion strains, locus YKL160W, strain elf1, hits give low values",0.428 (active)
same,normalized growth,"S. cerevisiae deletion strains, locus YKR001C, strain vps1, hits give low values",0.912
same,normalized growth,"S. cerevisiae deletion strains, locus YKR026C, strain gcn3, hits give low values",0.992
same,normalized growth,"S. cerevisiae deletion strains, locus YKR091W, strain srl3, hits give low values",0.988
same,normalized growth,"S. cerevisiae deletion strains, locus YLL001W, strain dnm1, hits give low values",0.794 (active)
same,normalized growth,"S. cerevisiae deletion strains, locus YLL026W, hits give low values",0.557 (active)
same,normalized growth,"S. cerevisiae deletion strains, locus YLL041C, strain sdh2, hits give low values",0.674 (active)
same,normalized growth,"S. cerevisiae deletion strains, locus YLR027C, strain aat2, hits give low values",0.445 (active)
same,normalized growth,"S. cerevisiae deletion strains, locus YLR039C, strain RIC1, hits give low values",0.914
same,normalized growth,"S. cerevisiae deletion strains, locus YLR058C, strain SHM2, hits give low values",0.9
same,normalized growth,"S. cerevisiae deletion strains, locus YLR102C, strain apc9, hits give low values",0.696 (active)
same,normalized growth,"S. cerevisiae deletion strains, locus YLR113W, strain HOG1, hits give low values",0.983
same,normalized growth,"S. cerevisiae deletion strains, locus YLR221C, strain rsa3, hits give low values",0.377 (active)
same,normalized growth,"S. cerevisiae deletion strains, locus YLR258W, strain gsy2, hits give low values",0.705 (active)
same,normalized growth,"S. cerevisiae deletion strains, locus YLR262C, strain YPT6 (second series), hits give low values",0.994
same,normalized growth,"S. cerevisiae deletion strains, locus YLR262C, strain YPT6, hits give low values",0.928
same,normalized growth,"S. cerevisiae deletion strains, locus YLR268W, strain sec22, hits give low values",0.739 (active)
same,normalized growth,"S. cerevisiae deletion strains, locus YLR320W, strain mms22, hits give low values",0.228 (active)
same,normalized growth,"S. cerevisiae deletion strains, locus YLR342W, strain FKS1, hits give low values",0.665 (active)
same,normalized growth,"S. cerevisiae deletion strains, locus YLR357W, strain rsc2, hits give low values",0.932
same,normalized growth,"S. cerevisiae deletion strains, locus YLR370C, strain arc18, hits give low values",0.984
same,normalized growth,"S. cerevisiae deletion strains, locus YLR371W, strain rom2, hits give low values",0.854 (active)
same,normalized growth,"S. cerevisiae deletion strains, locus YLR384C, strain iki3, hits give low values",1.01
same,normalized growth,"S. cerevisiae deletion strains, locus YLR418C, strain cdc73, hits give low values",0.546 (active)
same,normalized growth,"S. cerevisiae deletion strains, locus YML016C, strain PPZ1, hits give low values",0.84 (active)
same,normalized growth,"S. cerevisiae deletion strains, locus YML032C, strain rad52, hits give low values",0.521 (active)
same,normalized growth,"S. cerevisiae deletion strains, locus YML120C, strain ndi1, hits give low values",0.59 (active)
same,normalized growth,"S. cerevisiae deletion strains, locus YML124C, strain tub3, hits give low values",0.874 (active)
same,normalized growth,"S. cerevisiae deletion strains, locus YMR058W, strain fet3, hits give low values",0.537 (active)
same,normalized growth,"S. cerevisiae deletion strains, locus YMR078C, strain ctf18, hits give low values",0.373 (active)
same,normalized growth,"S. cerevisiae deletion strains, locus YMR125W, strain sto1, hits give low values",0.612 (active)
same,normalized growth,"S. cerevisiae deletion strains, locus YMR129W, hits give low values",0.908 (active)
same,normalized growth,"S. cerevisiae deletion strains, locus YMR205C, strain PFK2, hits give low values",0.23 (active)
same,normalized growth,"S. cerevisiae deletion strains, locus YMR223W, strain ubp8, hits give low values",0.78 (active)
same,normalized growth,"S. cerevisiae deletion strains, locus YMR231W, strain pep5, hits give low values",0.991
same,normalized growth,"S. cerevisiae deletion strains, locus YMR263W, strain SAP30, hits give low values",0.922
same,normalized growth,"S. cerevisiae deletion strains, locus YMR307W, strain GAS1, hits give low values",0.909
same,normalized growth,"S. cerevisiae deletion strains, locus YNL067W, strain RPL9B, hits give low values",0.858 (active)
same,normalized growth,"S. cerevisiae deletion strains, locus YNL071W, strain lat1, hits give low values",0.246 (active)
same,normalized growth,"S. cerevisiae deletion strains, locus YNL153C, strain GIM3, hits give low values",0.597 (active)
same,normalized growth,"S. cerevisiae deletion strains, locus YNL183C, strain NPR1, hits give low values",0.927
same,normalized growth,"S. cerevisiae deletion strains, locus YNL209W, strain ssb2, hits give low values",1.01
same,normalized growth,"S. cerevisiae deletion strains, locus YNL233W, strain BNI4, hits give low values",0.427 (active)
same,normalized growth,"S. cerevisiae deletion strains, locus YNL248C, strain rpa49, hits give low values",0.814 (active)
same,normalized growth,"S. cerevisiae deletion strains, locus YNL250W, strain rad50, hits give low values",0.936
same,normalized growth,"S. cerevisiae deletion strains, locus YNL271C, strain bni1, hits give low values",0.963
same,normalized growth,"S. cerevisiae deletion strains, locus YNL298W, strain CLA4, hits give low values",0.97
same,normalized growth,"S. cerevisiae deletion strains, locus YNL307C, strain MCK1, hits give low values",0.183 (active)
same,normalized growth,"S. cerevisiae deletion strains, locus YNL322C, strain KRE1 (second series), hits give low values",0.761 (active)
same,normalized growth,"S. cerevisiae deletion strains, locus YNR049C, strain mso1, hits give low values",0.951
same,normalized growth,"S. cerevisiae deletion strains, locus YNR052C, strain pop2, hits give low values",0.948
same,normalized growth,"S. cerevisiae deletion strains, locus YOL012C, strain htz1",0.241
same,normalized growth,"S. cerevisiae deletion strains, locus YOL147C, strain pex11, hits give low values",0.25 (active)
same,normalized growth,"S. cerevisiae deletion strains, locus YOR001W, strain rrp6, hits give low values",0.689 (active)
same,normalized growth,"S. cerevisiae deletion strains, locus YOR061W, strain CKA2, hits give low values",0.967
same,normalized growth,"S. cerevisiae deletion strains, locus YOR069W, strain VPS5, hits give low values",0.905 (active)
same,normalized growth,"S. cerevisiae deletion strains, locus YOR070C, strain gyp1, hits give low values",0.528 (active)
same,normalized growth,"S. cerevisiae deletion strains, locus YOR080W, strain dia2, hits give low values",0.839 (active)
same,normalized growth,"S. cerevisiae deletion strains, locus YOR083W, strain WHI5, hits give low values",0.916
same,normalized growth,"S. cerevisiae deletion strains, locus YOR106W, strain vam3, hits give low values",0.871
same,normalized growth,"S. cerevisiae deletion strains, locus YOR136W, strain idh2, hits give low values",0.767 (active)
same,normalized growth,"S. cerevisiae deletion strains, locus YOR144C, strain elg1, hits give low values",0.573 (active)
same,normalized growth,"S. cerevisiae deletion strains, locus YOR184W, strain ser1, hits give low values",0.896
same,normalized growth,"S. cerevisiae deletion strains, locus YOR231W, strain MKK1, hits give low values",0.977
same,normalized growth,"S. cerevisiae deletion strains, locus YOR265W, strain rbl2, hits give low values",0.797 (active)
same,normalized growth,"S. cerevisiae deletion strains, locus YOR270C, strain vph1, hits give low values",0.593 (active)
same,normalized growth,"S. cerevisiae deletion strains, locus YOR290C, strain snf2, hits give low values",0.315 (active)
same,normalized growth,"S. cerevisiae deletion strains, locus YOR316C, strain cot1, hits give low values",0.771 (active)
same,normalized growth,"S. cerevisiae deletion strains, locus YPL051W, strain arl3, hits give low values",0.803 (active)
same,normalized growth,"S. cerevisiae deletion strains, locus YPL055C, strain LGE1, hits give low values",0.775
same,normalized growth,"S. cerevisiae deletion strains, locus YPL078C, strain atp4, hits give low values",0.635 (active)
same,normalized growth,"S. cerevisiae deletion strains, locus YPL106C, strain sse1, hits give low values",1.04
same,normalized growth,"S. cerevisiae deletion strains, locus YPL240C, strain hsp82, hits give low values",0.714 (active)
same,normalized growth,"S. cerevisiae deletion strains, locus YPL256C, strain CLN2, hits give low values",1.01
same,normalized growth,"S. cerevisiae deletion strains, locus YPR119W, strain clb2, hits give low values",0.731 (active)
same,normalized growth,"S. cerevisiae deletion strains, locus YPR141C, strain kar3, hits give low values",0.959
same,normalized growth,"S. cerevisiae deletion strains, locus YPR163C, strain tif3, hits give low values",0.438 (active)
same,normalized growth,"S. cerevisiae deletion strains, locus YPR167C, strain met16, hits give low values",0.886 (active)
same,normalized growth,"S. cerevisiae deletion strains, strain wtn01, hits give low values",0.686 (active)
same,normalized growth,"S. cerevisiae strains, strain wild type, hits give low values",0.753 (active)
